Experimental data taken from PubChem BioAssay AID449762 (Southern Research Specialized Biocontainment Screening …, 2010).
About 1,900 (0.58%) of roughly 330,000 compounds were called active. Roughly 4% stayed inconclusive and do not appear here. No stated cut-off is given here; in the data, inconclusive means inhibition above about 70% without an active follow-up result; inactive means below that. The list is a sample of the results. Results with a measured potency or affinity are listed apart.

Experiment: M. tuberculosis growth inhibition, HTS (AID 449762);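 further: bacterial growth assessed after seven days of incubation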
Conditions: M. tuberculosis H37Rv growth inhibition, 7H9 media; at 25 µM; active compounds read high

Row | SMILES | inhibition
1 | Clc1ccccc1N=C1SCCS1 | -6.64% (inactive)
2 | CSc1ncccc1C(=O)N(C)CC(=O)Nc1ccc(Cl)c(C(F)(F)F)c1 | -3% (inactive)
3 | COc1ccccc1N1CCN(C(=O)C2CCN(S(=O)(=O)c3ccc(F)cc3)CC2)CC1 | -1.53% (inactive)
4 | CC(=O)Nc1cc(C(=O)N2CCc3ccccc3C2)ccc1Sc1ccc(Cl)cc1 | 2.06% (inactive)
5 | Cc1nc2c(C)cccn2c(=O)c1NC(=O)c1cccs1 | -5.13% (inactive)
6 | C=CCNc1oc(-c2ccc(Cl)cc2)nc1C#N | 47.3% (inactive)
7 | C=CCNc1oc(-c2ccc(OC)cc2)nc1C#N | 4.44% (inactive)
8 | NS(=O)(=O)c1ccc(NC(=O)CSc2nnc(Cc3cccs3)n2-c2ccccc2)cc1 | 10.1% (inactive)
9 | O=C(/C=C/c1ccccc1)N1CCN(c2ccccn2)CC1 | -12.8% (inactive)
10 | CCc1cc[n+](C2=C([O-])c3ccccc3C(=O)/C2=N\S(=O)(=O)c2cccs2)cc1 | 2.09% (inactive)
11 | O=C1/C(=N\S(=O)(=O)c2cccs2)C([n+]2ccccc2)=C([O-])c2ccccc21 | -2.62% (inactive)
12 | CCCCC1(C(=O)OCC)CC(CN2CCOCC2)OC1=O (stereo unspecified) | -5.65% (inactive)
13 | CN1CCN(c2ccc(NC(=O)c3cccs3)cc2)CC1 | 0.58% (inactive)
14 | COC(=O)C1=C(C)Nc2[nH]c(=S)[nH]c(=O)c2C1c1ccc(OC)cc1 (stereo unspecified) | -7.09% (inactive)
15 | O=C(O)COc1ccc(/C=N/Nc2nc(Nc3ccccc3)nc(N3CCCCC3)n2)cc1 | 23.6% (inactive)
16 | COc1cc(/C=N/Nc2nc(Nc3ccccc3)nc(N3CCCCC3)n2)ccc1OCC(=O)O | 58.2% (inactive)
17 | N/C(=N\OC(=O)CC1CCCCC1)c1ccc([N+](=O)[O-])cc1 | -1.51% (inactive)
18 | CCOCCCn1c(=N)c(C(=O)NCc2ccc3c(c2)OCO3)cc2c(=O)n3cccc(C)c3nc21 | 68.2% (inactive)
19 | CCCn1c(=N)c(C(=O)NCC2CCCO2)cc2c(=O)n3cccc(C)c3nc21 (stereo unspecified) | -2.2% (inactive)
20 | Brc1ccc(-c2csc(-c3ccncc3)n2)cc1 | 36.4% (inactive)
21 | Brc1ccc(-c2csc(Nc3nc(-c4ccc(Br)cc4)cs3)n2)cc1 | 8.54% (inactive)
22 | Cc1ccc(NC(=S)N2CCN(c3ccccn3)CC2)c(C)c1 | 5.35% (inactive)
23 | Cc1c(N=NC2=C(O)CC(C)(C)CC2=O)cc2c(c1[N+](=O)[O-])C(C)(C)CC2(C)C | 6% (inactive)
24 | O=[N+]([O-])c1ccc(Nc2ccc(F)cc2)nc1 | -2.27% (inactive)
25 | COc1ccc(NC(=O)COC(=O)c2cc3c(s2)CCC3)cc1 | 9.83% (inactive)
26 | NC(=O)c1ccc(NC(=O)COC(=O)c2cc3c(s2)CCC3)cc1 | 6.74% (inactive)
